# Compound activity from PubChem.
# Shown are actives, neighbours in structure and some others; about 7.7% of the full set was active somewhere.
# Sm TGR inh – blocks Schistosoma mansoni thioredoxin glutathione reductase; Potency, µM (top dose mostly 114 µM), for the others: top-dose activity change, negative = inhibition, hits mostly inhibitors; 360,000 compounds, 3% hits; purified TGR, DTNB reduction, TNB absorbance 405 nm; also: potency is read from the fitted curve at half-maximal effect; nearly all actives have a fitted effect of over 60% in size
#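 Kinetic colorimetric format: TGR-catalysed, NADPH-driven DTNB reduction monitored via TNB absorbance. Enzyme dispensed at 20 nM; compound exposure 15 min at room temperature before reaction start.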
# FMDV inh – foot and mouth disease virus antiviral activity | FMDV antiviral cell-based qHTS | Potency, µM (series often up to 57.9 µM), for the others: top-dose activity change, negative = inhibition, most hits filed as inhibitors | 410,000 compounds, 1.2% hits | AID 1159524; calls by dose curve; tested in HEK293T cells; also: read-out not given here; potency is read from the fitted curve at half-maximal effect; nearly all actives have a fitted effect of over 45% in size
# Giardia FBPA inh – blocks Giardia fructose-bisphosphate aldolase activity; 290,000 compounds, 0.71% hits; A8B2U2; purified Giardia FBPA; Potency, µM (top dose mostly 59.6 µM), for the others: top-dose activity, negative = inhibition, usual class: inhibitors; also: potency is read from the fitted curve at half-maximal effect; nearly all actives have a fitted effect of over 55% in size
# Target sequence (A8B2U2 whole entry, looked up): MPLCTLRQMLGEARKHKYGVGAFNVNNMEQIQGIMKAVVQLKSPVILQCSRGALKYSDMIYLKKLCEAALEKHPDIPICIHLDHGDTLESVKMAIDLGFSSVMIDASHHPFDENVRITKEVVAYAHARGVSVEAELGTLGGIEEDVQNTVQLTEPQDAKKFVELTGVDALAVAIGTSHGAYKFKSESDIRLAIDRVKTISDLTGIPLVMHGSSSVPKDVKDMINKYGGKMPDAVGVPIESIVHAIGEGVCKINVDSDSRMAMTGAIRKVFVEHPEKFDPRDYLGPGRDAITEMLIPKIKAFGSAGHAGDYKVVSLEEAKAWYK
#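 Giardia FBPA (40 nM reagent) was preincubated 10 min at RT with compound (up to 57.5 uM final), then substrate plus GAPDH/TPI/NAD/arsenate coupling system with diaphorase/resazurin was added; resorufin fluorescence (525/598 nm) was read after 20 min.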
# Tb PYK inh – T. brucei pyruvate kinase inhibition. TbPYK enzyme, Kinase-Glo Plus ATP luminescence, 45 min. AID 624173. 410,000 compounds, 0.12% hits. Q57TT1. Potency, µM (titrated, usually from 76.8 µM), for inactives: top-dose activity, negative = inhibition, hits mostly inhibitors; also: potency is read from the fitted curve at half-maximal effect; nearly all actives have a fitted effect of over 50% in size
#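 Enzyme and substrate buffer are dispensed first and compound is pin-transferred. ADP at 130 uM final then starts the reaction, which runs 45 min at room temperature. Detection reagent is added for 10 min before luminescence is imaged.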
# HCMV antiviral – inhibitors of human cytomegalovirus | AID 1259415 | activity change, negative = inhibition, % at 57.5 µM | HFF cells, HCMV-luciferase reporter, 72 h; hits give low values | 410,000 compounds, 4.5% hits; in the data active = activity change below about -60%; inconclusive = no clear call, values can overlap the other calls; inactive = above about -39%
#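 HFF cells seeded 16 h at 37C, treated with compounds, infected with luciferase-reporter HCMV at MOI 1 PFU/cell; luciferase read at 72 h post infection, normalized to buffer-only and Salinomycin controls.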
# RE007 growth inh – less growth of the S. pombe RE007 Vpr strain | S. pombe RE007 Vpr strain, BacTiter-Glo ATP luminescence, 24 h | Potency, µM (top dose mostly 92.2 µM), without a hit: top-dose activity change, negative = less growth, usual class: inhibitors | 360,000 compounds, 0.21% hits | AID 651644; active = well fitted falling curve with a large enough effect; inconclusive = small, poorly fitted or top-dose-only effect; inactive = no such curve, though single readings can be large or run the other way; also: potency is read from the fitted curve at half-maximal effect; nearly all actives have a fitted effect of over 50% in size
#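 Fission yeast strain RE007, carrying one chromosomally integrated HIV-1 vpr copy, was seeded at OD 0.01 in PMG+AL medium with 23 nL pinned compound. After 24 h at 30 °C and 99% humidity, viability was read by BacTiter-Glo luminescence.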
# Active calls of the source: *; ? = inconclusive; . = no result shown; + = active, no number; ! = not confirmed by another sample; [ ] = remark or other dose. Unless noted, calls follow the shape of the dose curve; as a rule, active = well fitted curve in the direction sought with a large enough effect; inconclusive = small, poorly fitted or top-dose-only effect, or another doubt; inactive = no such curve, though single readings can be large; an effect the other way counts as inactive or inconclusive. % is scaled to controls: 0 for no effect and ±100 for the full control effect.
SMILES,Sm TGR inh,FMDV inh,Giardia FBPA inh,Tb PYK inh,HCMV antiviral,RE007 growth inh
CC(NC(=O)C(=O)N1CCCCC1)C(c1cccs1)N1CCN(c2ccccc2)CC1 (centres undefined),-0.3%,-2.9%,19.9%,-22.3%,+,1.7%
O=C(O)c1ccc(Nc2nc3ccccc3c3nncn23)cc1,8.7%,18.5%,.,-7.3%,21.5,.
CCOC(=O)c1ccc(N2C(=O)CC(N3CCCC(C)C3)C2=O)cc1 (centres undefined),25.1µM*,-17.2%,20.1%,-0.1%,7.0,3.16µM*
O=C(Nc1cccnc1)C12CC3CC(CC(C3)C1)C2,7.3%,-18.3%,1.2%,-3.3%,-63.7*,4.7%
Cc1ccc(NC(=O)CSc2nc(=O)n(Cc3cccnc3)c3c2CCC3)cc1F,-0.2%,-27.7%,.,-2.5%,-17.1,.
CCOC(=O)c1nc(Nc2ccc(C(=O)OCC(C)C)cc2)c2ccccc2n1,4.2%,?,.,0.0%,-13.5,.
C[C@H]1C(C(=O)N(C)C2CCCCC2)=Cc2c(n(-c3ccc(F)cc3)c(=O)n2CCCOc2ccccc2)C=C1c1ccccc1,.,.,.,.,-29.3,.
Cn1cc(-c2nc3cnc(N4CCNCC4)nc3n(C)c2=O)c2ccccc21,.,-2.3%,-11.3%,.,.,.
COc1cccc(CSc2nc3n(n2)C(c2ccccc2C)C(C(=O)Nc2ccccc2OC)=C(C)N3)c1 (centres undefined),4.4%,-7.1%,.,-3.7%,-9.6,.
COc1cc(CN2CCc3ccccc3C2)cc([N+](=O)[O-])c1O,4.1%,-4.3%,?,11.5%,4.9,16.2%
COc1cccc(N2C(=O)CSC23C(=O)N(Cc2ccccc2)c2ccccc23)c1 (centres undefined),-10.7%,-29.3%,.,-0.4%,-14.0,.
N/C(=N\OC(=O)c1ccc(F)cc1)c1nonc1N,6.8%,46.9%,1.6%,?,3.4,?
O=C(CSc1nnc(-c2ccco2)o1)N1CCCCC1,-0.1%,15.6%,.,2.3%,46.7,-23.6%
CCOC(=O)c1c(C)oc2c1c1c(c3ccccc32)OCN(Cc2cccnc2)C1,0.355µM*,-10.1%,5µM*,-3.2%,.,-3.4%
Clc1ccc(CNc2cc(-c3ccccc3)nc3nncn23)cc1,-7.1%,?,.,1.4%,-33.3,.
CCC[C@H]1[C@H](N(C)Cc2cccs2)CC[C@@]23CCCN2C(=O)CCC[C@@H]13,.,.,.,.,-4.9,.
O=C(NCCCN1CCN(c2ccccc2F)CC1)c1ccc2nc(CCc3ccccc3)oc2c1,?,?,.,-3.1%,-100.7*,.
COc1cc(C(=O)OCC(=O)NC2CCCC2)cc(NC(=O)c2ccco2)c1OC,-22.9%,7.9%,-0.9%,5.0%,-20.8,6.4%
O=C(COc1ccc(-c2nnco2)cc1)Nc1ccc(C(F)(F)F)cc1,0.4%,-22.6%,.,-3.6%,-75.2*,4.5%
Cc1ccc(CN(C(=O)COc2ccc(C(C)C)cc2)C2CCS(=O)(=O)C2)o1 (centres undefined),-25.6%,-18.0%,.,-6.8%,-22.7,.
CC(=NNC(=S)Nc1cccc(C)c1)c1ccccn1,.,39.1%,.,2.4%,-98.3*,-15.9%
CN(C)CC/C=C1/c2ccccc2COc2ccccc21,20µM*,-8.5%,-1.4%,.,.,.
CC(NC(=O)c1noc2c1CCCC2)c1ccccc1 (centres undefined),7.4%,16.5%,2.6%,-5.5%,-3.1,35.5µM*
COc1ccc(NC(=O)C(Cc2ccccc2)NS(=O)(=O)c2ccc3c(c2)CCN3C(C)=O)cc1 (centres undefined),-0.2%,-4.6%,.,-10.9%,-11.0,.
NC(=O)CC(NC(=O)Cc1cccc2ccccc12)c1ccc(NCC2CC2)c([N+](=O)[O-])c1 (centres undefined),9.5%,2.5%,0.5%,-4.7%,21.7,-5.4%
SMILES,Sm TGR inh,FMDV inh,Giardia FBPA inh,Tb PYK inh,HCMV antiviral,RE007 growth inh
CCOC(=O)c1ccc(N2C(=O)CC(Nc3ccc(O)cc3)C2=O)cc1 (centres undefined),-2.3%,-1.1%,-8.8%,-13.7%,-2.0,-7.7%
CC(C)n1cc(-c2nc(C(=O)NN)cs2)c(=O)n(Cc2ccccc2)c1=O,-0.7%,-15.1%,-3.6%,1.9%,-68.0*,10.6%
CCCNc1nc2c(c(=O)n(C)c(=O)n2C)n1CCc1ccccc1,0.0%,14.1µM*,-6.8%,-4.2%,-64.7*,8.5%
CCc1nc(N2CCN(C(C)=O)CC2)c(C#N)c2c1COC(C)(C)C2,2.5%,-18.4%,-1.1%,4.2%,-8.3,15.0%
CCCCNC(=O)N(O)C1N(/N=C/c2ccco2)C(=S)SC1(C)C (centres undefined),28.2µM*,26.6%,.,5.1%,10.5,-2.5%
COc1ccc2ncc3c(-c4ccc(C)c(C)c4)nn(CC(=O)NC4CCCCC4)c3c2c1,3.4%,21.1%,.,0.8%,-13.9,.
C=CCC(Nc1ccc(OC)cc1)C(=O)OCC (centres undefined),.,.,0.7%,.,.,.
Cc1ccc(-c2nc3ncccn3c2NC2CCCC2)o1,-33.4%,-19.8%,-0.1%,-7.7%,-9.7,-12.2%
O=C(Nc1ccc2nc3n(c(=O)c2c1)CCCC3)c1ccccc1F,5.1%,48.2%,4.7%,-5.9%,-0.1,-15.5%
CC1CCC/C=C/C2CC(O)CC2C(O)/C=C/C(=O)O1 (centres undefined),-6.0%,-23.6%,-0.5%,0.3%,-99.7*,2.8%
CC(=O)Nc1ccc(S(=O)(=O)N2CCC(C(=O)c3ccc(Cl)cc3)CC2)cc1,-10.9%,-25.4%,1.8%,-5.1%,-62.7*,3.0%
COc1ccc(C(=O)c2ccc(N(C)C)cc2)c2ccccc12,-7.9%,.,4.2%,-6.8%,-76.9*,16.6%
Cc1ccc(C2CC(=O)c3cnc(N4CCN(c5ccccc5)CC4)nc3C2)cc1 (centres undefined),3.5%,-2.7%,4.0%,0.4%,22.7,1.6%
O=C(COc1ccccc1Cl)Nc1ccc(Cl)c(-c2nc3ccccc3o2)c1,-1.8%,-28.3%,.,3.1%,-15.7,.
COc1ccc(OC)c(NC(=O)C2CCN(S(=O)(=O)c3ccc4c(c3)CC(C)N4C(C)=O)CC2)c1 (centres undefined),-0.3%,-22.0%,.,4.7%,-86.4*!,-3.7%
Cc1cccc(NC(=O)COc2coc(CN3CCN(c4ccccc4)CC3)cc2=O)c1C,0.0%,?,.,0.6%,-61.0*,3.2%
COc1ccccc1C(=O)Nc1ccnn1C1CCN(C(=O)c2ccoc2)CC1,.,16.0%,.,1.9%,2.9,-10.7%
Cc1ccc(Cn2c(SCC(=O)C(C)(C)C)nc3ccsc3c2=O)cc1,5.8%,?,.,-6.4%,?,.
